The entries come from a sample that favours hits as a whole.
Vaccinia pol inh = vaccinia E9 polymerase processive synthesis inhibition; in vitro processive DNA synthesis, absorbance read-out; active compounds read low; actives 0.94% (n = 46,000); normalized absorbance, % (no concentration beside the values); in the data active = normalized absorbance mostly below about 85%, no sharp cut-off; inactive = mostly above about 86%
Numbers without * were called inactive.

SMILES | Vaccinia pol inh
COc1ccc2oc(=O)c(C(=O)c3ccccc3)cc2c1 | 100.6
Clc1nc2sccn2c1C=NCc1cccnc1 | 85.4
CC(C)Nc1cc(Br)c2noc3c2c1C(=O)c1ccccc1-3 | 100.3
O=C(O)CN1C(=O)S/C(=C\c2ccc(Br)cc2)C1=O | 93.5
CCn1c(=O)c2cc(C(=O)NCCCN3CCCCCC3)sc2c2ccccc21 | 59.8
CC(=O)Nc1nc(C2CC2)cc(-c2ccccc2)c1C#N | 84.6*
Cc1ccc2oc(-c3ccccc3)c(CN3CCOCC3)c(=O)c2c1 | 97.8
C[n+]1c2cc(N)ccc2cc2ccc(N)cc21 | 10.5*
CCOC(=O)c1c(-c2ccccc2)csc1N | 94.4
COc1ccc2c(c1)c(C#N)c1n2CCN=C1N(C)C | 104.6
CSc1ccc(/C=C2\CC/C(=C\c3ccc(SC)cc3)C2=O)cc1 | 105.6
Cc1nc2ccccc2c2oc(C(=O)NCCN3CCN(C)CC3)cc12 | 61.8*
CCOc1cccc(=O)c2c(C)n(-c3ccc(OC)cc3)c(C)c12 | 98.5
COC(=O)/C(C#N)=C1\C=Cc2ccccc2N1 | 100.7
CC(C(=O)O)N1C(=O)/C(=C/c2cccc3ccccc23)SC1=S (stereo not drawn) | 84.8
COc1cccc2cc(C(=O)CBr)c(=O)oc12 | 105.3
COC(=O)[C@@]1(C)CCCC2(C)c3ccc(C(C)C)cc3CCC21 (stereo partly drawn) | 100.0
CCCn1c(CCCNC(=O)c2ccccc2)nc2ccccc21 | 94.1
COC(=O)CSc1nc(-c2ccccc2)cc(-c2ccccc2)c1C#N | 99.3
CCOC(=O)c1[nH]c2ccccc2c1-n1cccc1 | 98.6
